From PubChem BioAssay AID588719 (Southern Research Specialized Biocontainment Screening …, 2011)
In all, about 1,500 compounds went through this assay and about 920 (61%) were called active. The rule behind the calls is not given here. So high a share suggests a set chosen from earlier hits. This is one part of the list. Entries with a potency or affinity are not part of this list.

Experiment: Vero 76 cell cytotoxicity, dose response, cytotoxicity control for VEEV inhibitor project (AID 588719)
Conditions: Vero 76 cells viability, cytotoxicity counter-screen; series mostly up to 25 µM

With `Cc1ccc(Nc2nc(=O)c3cccnc3s2)c(Br)c1` as the compound, how does the outcome read?
Its outcome is “inactive”.

With `CCN1C/C(=C\c2cc(OC)c(OC)c(OC)c2)C2=NN(c3ccccc3)C(c3cc(OC)c(OC)c(OC)c3)C2C1` (stereo not given) as the compound, how does the outcome read?
The outcome was “inactive”.

For `CC(C)CN1C(=O)/C(=C(/C#N)C(=O)NC2CCCCC2)c2ccccc21`, which outcome is on record?
The outcome was “inactive”.

With `Cc1ccc(SCCC(=O)Nc2nccs2)cc1` as the compound, how does the outcome read?
Its outcome is “inactive”.

For `COc1ccc(C(=O)NC2CCCc3c2cnn3-c2cccc(C)c2C)o1` (stereo not given), which outcome is on record?
Its outcome is “inactive”.

Which outcome does the source give for `Cn1c(CCN2CCCCC2)nc2cc(NC(=O)COc3ccc([N+](=O)[O-])cc3)ccc21` here?
Its outcome is “inactive”.

With `COc1ccc(Cl)cc1S(=O)(=O)N1CCN(C(=O)c2n[nH]c(=O)c3ccccc23)CC1` as the compound, how does the outcome read?
Its outcome is “inactive”.

With `O=c1oc(C2(O)CCCCC2)cc2ccc(-c3ccc4[nH]ccc4c3)cc12` as the compound, how does the outcome read?
Its outcome is “inactive”.

With `O=C(C=Cc1cccc(Cl)c1)c1ccccc1` as the compound, how does the outcome read?
The outcome was “inactive”.

With `Cc1cc(NC(=O)C(C)SCC(=O)N(Cc2ccccc2)c2ccccc2)no1` (stereo not given) as the compound, how does the outcome read?
The outcome was “inactive”.

Which outcome does the source give for `Cc1cc(NC(=O)COC(=O)c2cc(S(=O)(=O)N(C)c3ccccc3)ccc2Cl)no1` here?
The outcome was “inactive”.

Which outcome does the source give for `O=C(O)c1cc(-c2ccc3ccccc3c2)nc2ccc(F)cc12` here?
Its outcome is “inactive”.

Which outcome does the source give for `Cc1nc(N)ncc1Sc1ccccc1` here?
The outcome was “inactive”.

With `O=C(/C=C/c1ccnc2ccccc12)c1cccs1` as the compound, how does the outcome read?
Its outcome is “inactive”.

Which outcome does the source give for `O=C(CSc1nc2ccc(Cl)cc2[nH]1)c1cccs1` here?
The outcome was “inactive”.

Which outcome does the source give for `CN1CCN(c2ccc(CNS(=O)(=O)c3ccccc3)cc2)CC1` here?
The outcome was “inactive”.

With `COc1cccc(N2CCN(c3ccc(S(=O)(=O)N4CCN(C)CC4)cc3[N+](=O)[O-])CC2)c1` as the compound, how does the outcome read?
Its outcome is “inactive”.

Which outcome does the source give for `COc1ccc(N2CCN(CCCn3c(=S)[nH]c4ncccc4c3=O)CC2)cc1` here?
The outcome was “inactive”.

For `C#CCSc1nc(=O)c2cccnc2n1-c1ccc(C)cc1`, which outcome is on record?
Its outcome is “inactive”.

With `CCN(CC)CC(=O)Nc1ccc(/C(C)=N/NC2=NCCN2)cc1` as the compound, how does the outcome read?
Its outcome is “inactive”.
